Measurements: PubChem BioAssay (NCI)
Values joined by “and” are separate entries in the source; they are usually repeats but may differ in a detail not shown here. Identical values can stand only once. About 79,000 compounds went through this panel and 15% of them were active in at least one assay; those are over-represented in the sample as a whole. Cut-off read from the data, not from the text of the source: active = growth inhibition above about 70%; inactive = the rest.

What was measured:
[1] = NCI Yeast Anticancer Drug Screen. Data for the rad50 strain (AID 155);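 note: 0% = growth of vehicle-only cultures of the same strain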; conditions: S. cerevisiae rad50 strain growth inhibition; at 50.0 µM; hits give high values
Outline: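 Readout: growth inhibition relative to vehicle-treated cultures. Compound exposure was carried out in a genetically defined yeast strain deficient in DNA damage repair.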

[2] = NCI Yeast Anticancer Drug Screen. Data for the mec2-1 strain (AID 157); conditions: S. cerevisiae mec2-1 strain, at 50.0 µM, hits give high values
Outline: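 Yeast mec2-1 mutant treated with compound. Readout: growth inhibition vs vehicle controls.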

[3] = NCI Yeast Anticancer Drug Screen. Data for the sgs1 mgt1 strain (AID 161);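 note: 0% = growth of cultures given vehicle only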; conditions: S. cerevisiae sgs1 mgt1 strain, at 50.0 µM, hits give high values
Outline: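 Genetically altered yeast, compound exposure, growth inhibition relative to vehicle.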

[4] = NCI Yeast Anticancer Drug Screen. Data for the cln2 rad14 strain (AID 165);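 note: 0% = growth equal to vehicle treated cultures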; conditions: S. cerevisiae cln2 rad14 strain, at 50.0 µM, hits give high values
Outline: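 cln2 rad14 yeast strain; compound exposure; growth inhibition read vs vehicle controls.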

[5] = NCI Yeast Anticancer Drug Screen. Data for the bub3 strain (AID 167); conditions: S. cerevisiae bub3 mutant strain, at 50.0 µM, hits give high values
Outline: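 Readout: yeast growth inhibition, expressed relative to vehicle-only wells. The test organism is a mutant strain from a panel with lesions in DNA repair or checkpoint genes.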

[6] = NCI Yeast Anticancer Drug Screen. Data for the mlh1 rad18 strain (AID 175); conditions: S. cerevisiae mlh1 rad18 strain growth inhibition; at 50.0 µM; hits give high values
Outline: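 Yeast w/ defined DNA-repair lesions; compound exposure; growth vs vehicle controls → % inhibition.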

Measured: growth inhibition

O=Nc1ccc(NO)cc1
inactive: [1] 29.9% and 34% | [2] 32.7% and 7.45% | [3] 33.5% and 20.3% | [4] -25.2% and 22.3% | [5] 3.2% and 47.5% | [6] 3.35% and 31.6%

CN(C)C
inactive: [1] 17.1% and 2.45% | [2] -30.6% and -27.2% | [3] 10.4% and -17.1% | [4] -3.8% and -97.7% | [5] 9.8% and -21.9% | [6] 7.8% and -135%

O=c1nc(-c2ccccc2)cc(CC(O)(c2ccc(C(F)(F)F)cc2)c2ccc(Cl)c(Cl)c2)[nH]1 (configuration not stated)
inactive: [1] 1.8% and 28.8% | [2] 15% and 15.4% | [3] 5.55% and 25.8% | [4] -17.8% and -26.6% | [5] 25.7% and 54.4% | [6] 8.35% and 11.3%

O=C(CC(=O)c1cccnc1)NC(=O)c1ccccc1
inactive: [1] -1.05% and -34.5% | [2] -2.5% and -22.1% | [3] -1.35% and -4.05% | [4] 7.85% and 12.1% | [5] 3.9% and 7.6% | [6] -6% and -1.95%

CCC(C(=O)O)c1ccccc1 (configuration not stated)
inactive: [1] 10.7% and 12.6% | [2] 5.4% and 3.95% | [3] 9.4% and 1.25% | [4] -12.2% and -29.8% | [5] -19.6% and -1.9% | [6] 22.4% and 2.4%

COC1C(C)OCOC2COCOC21 (configuration not stated)
inactive: [1] 17.4% and -6.3% | [2] 2.2% and -13.2% | [3] 4.15% and -8.6% | [4] 0.5% and -19.8% | [5] 9.05% and -3.8% | [6] 7.4% and -0.45%

CC(OC(=O)c1ccccc1)C(OC(=O)c1ccccc1)C(OC(=O)c1ccccc1)c1cnn(-c2ccccc2)n1 (configuration not stated)
inactive: [1] 14.8% and 35.7% | [2] -2.35% and -1.9% | [3] 24.8% and 3.35% | [4] 19.1% and -9.45% | [5] 10.1% and 16.1% | [6] 6.7% and 32%

NC(=O)N/N=C/C=C/c1ccccc1
inactive: [1] 18.4% and -1.3% | [2] 12.7% and 3.1% | [3] 6.85% and -6.75% | [4] 7.55% and -20.4% | [5] -0.4% and -14.1% | [6] 5.05% and 6.95%

NC(N)=N/N=C(/C=N/N=C(N)N)C(O)C(O)CO (configuration not stated)
inactive: [1] -11% and -10.4% | [2] -1.95% and -8.1% | [3] -7.6% and 3.3% | [4] -39.3% and -17.4% | [5] -18.1% and -13.7% | [6] -20.4% and -19.9%

O=[N+]([O-])c1ccc(N=Cc2ccc(Cl)cc2)cc1
inactive: [1] -0.2% and 4.6% | [2] -6.05% and 4.9% | [3] -23.2% and -2.25% | [4] -0.2% and -40.4% | [5] 5.85% and 7.9% | [6] -4.15% and -3.05%

C=C1C(=O)OC2/C=C(/C)C3CC(O)C(C)(CC(OC(=O)/C(C)=C/C)C12)O3 (configuration not stated)
inactive: [1] -9.75% and -7.75% | [2] -12.9% and -20.4% | [3] -6.85% and 0.45% | [4] 13.4% and 8.45% | [5] -5.25% and -26.3% | [6] -5.35% and 2.9%

COC(=O)C(C)NC(=O)c1c2nc3c(C(=O)NC(C)C(=O)OC)ccc(C)c3oc-2c(C)c(=O)c1N (configuration not stated)
inactive: [1] 2.9% and 13.8% | [2] 14.7% and -7.2% | [3] 0.1% and -14.9% | [4] 22% and 15% | [5] 7.25% and -4.65% | [6] 29.1% and -4.85%

CC(C)CCC(N)C(=O)O (configuration not stated)
inactive: [1] -11.7% and 0.15% | [2] -14.9% and -0.55% | [3] -11.5% and -6% | [4] -42.5% and -15.7% | [5] -3.25% and 3.75% | [6] -22.6% and -2%

O=C(O)/C=C(/Oc1ccc(Cl)cc1Cl)C(=O)O
inactive: [1] 5.8% and 19.7% | [2] -3.25% and 6.45% | [3] 6.35% and 9.85% | [4] -19.9% and 15.4% | [5] 17.9% | [6] 11.8% and 19.7%

NC(=S)N/N=C/c1ccc([N+](=O)[O-])cc1
inactive: [1] 40.4% and 11.5% | [2] 29.7% and 13.2% | [3] 29.2% and 4.5% | [4] 24.1% and 20.6% | [5] 5.7% and 3.7% | [6] 30.9% and 5.95%

CN(C)CC(O)c1cc2ccccc2c2ccccc12 (configuration not stated)
inactive: [1] 3.3% and -1.9% | [2] 22.6% and -10.7% | [3] 3.4% and -2.3% | [4] -8.8% and -32.2% | [5] 18.4% and -5.5% | [6] 8.65% and -14.2%

Nc1cc(=O)[nH][nH]1
inactive: [1] -11.7% and -11.5% | [2] -9.65% and -5.8% | [3] -2.15% and -22.4% | [4] -5.9% and -7.35% | [5] -17.8% and -0.2% | [6] -15.8% and -9.2%

CC(Cc1ccccc1)NC(=O)c1ccccc1 (configuration not stated)
inactive: [1] 18.2% and 5.45% | [2] 3.3% and -1.1% | [3] -19.9% and -2.25% | [4] -93.5% and -7.65% | [5] -14.9% and 2.45% | [6] 7.4% and -5.3%

O=C(O)/C=C/c1cccc(Cl)c1
inactive: [1] 14.2% and -11.2% | [2] 10.2% and -19.9% | [3] 3.25% and -12.2% | [4] -16.1% and 13.5% | [5] -6.7% and -28.2% | [6] 24.8% and 23.6%

CCCC(=O)Oc1ccc(C(C)C)cc1
inactive: [1] 6% and 13.8% | [2] -22.3% and -1.45% | [3] -8.2% and 2.05% | [4] 10.4% and -31.6% | [5] -9.75% and 13.3% | [6] 5.8% and 10.1%

O=C(O)CCSCc1ccccc1
inactive: [1] -25.6% and 8.85% | [2] 0.7% and -6.9% | [3] -23.1% and 1.55% | [4] -31% and -3.5% | [5] -31.4% and -0.2% | [6] -30.3% and -16.1%

CC(=O)OCC1OC(n2c(C)c(C)cc(C#N)c2=S)C(OC(C)=O)C(OC(C)=O)C1OC(C)=O (configuration not stated)
inactive: [1] -18.1% and 18.2% | [2] -10.2% and -13.2% | [3] -4.8% and -4.05% | [4] -23.4% and 18.9% | [5] -2.2% and 18.7% | [6] 4.3% and 14.9%
